# Columns and labels:
# Test in all cases: SPOT peptide array binding signal intensity (averaged, normalized) (arbitrary units (background-subtracted, floor 0; scale differs between SH3 domains)); higher = stronger binding of the SH3 domain to the peptide
# CaNbp2 = target: CaNbp2
# Outline: (§1)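 SH3 domains from four yeast species were expressed as GST fusions in E. coli BL21(DE3) and purified on glutathione Sepharose. Each was incubated at 10 μg/ml overnight at 4°C in TBS-based blocking buffer on cellulose membranes bearing synthetic 15-mer peptides, in which serines replaced cysteines. Bound protein was detected with anti-GST antibody, an HRP anti-mouse secondary and luminol, then imaged and quantified with Genespotter. The binding signal is the normalized, background-subtracted spot intensity averaged over replicates, in arbitrary units that are not the same from one domain to another.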
# CaRvs167 = target: CaRvs167
# Outline: as §1
# CaRvs167-3 = target: CaRvs167-3
# Outline: as §1
# CaSho1 = target: CaSho1
# Outline: as §1
# CaSla1-D1-D2 = target: CaSla1-D1-D2
# Outline: as §1
# CaSla1-D3 = target: CaSla1-D3
# Outline: as §1
# ScAbp1 = target: ScAbp1
# Outline: as §1
# ScBbc1 = target: ScBbc1
# Outline: as §1
# ScBem1-D1 = target: ScBem1-D1
# Outline: as §1
# ScBzz1-D1 = target: ScBzz1-D1
# Outline: as §1
# ScBzz1-D2 = target: ScBzz1-D2
# Outline: as §1
# ScCyk3 = target: ScCyk3
# Outline: as §1
# ScFus1 = target: ScFus1
# Outline: as §1
# ScHof1 = target: ScHof1
# Outline: as §1
# ScHse1 = target: ScHse1
# Outline: as §1
# ScLsb1 = target: ScLsb1
# Outline: as §1
# ScLsb2 = target: ScLsb2
# Outline: as §1
# ScLsb3 = target: ScLsb3
# Outline: as §1
# ScLsb4 = target: ScLsb4
# Outline: as §1
# ScMyo3 = target: ScMyo3
# Outline: as §1
# ScMyo5 = target: ScMyo5
# Outline: as §1
# ScNbp2 = target: ScNbp2
# Outline: as §1
# ScPex13 = target: ScPex13
# Outline: as §1
# ScRvs167 = target: ScRvs167
# Outline: as §1
# ScSho1 = target: ScSho1
# Outline: as §1
# ScSla1-D1-D2 = target: ScSla1-D1-D2
# Outline: as §1
# ScSla1-D3 = target: ScSla1-D3
# Outline: as §1
# SpAbp1-D1 = target: SpAbp1-D1
# Outline: as §1
# SpBbc1 = target: SpBbc1
# Outline: as §1
# SpBzz1-D1 = target: SpBzz1-D1
# Outline: as §1
# SpBzz1-D2 = target: SpBzz1-D2
# Outline: as §1
# SpCyk3 = target: SpCyk3
# Outline: as §1
# SpHof1 = target: SpHof1
# Outline: as §1
# SpHof1-2 = target: SpHof1-2
# Outline: as §1
# SpHof1-3 = target: SpHof1-3
# Outline: as §1
# SpHse1 = target: SpHse1
# Outline: as §1
# SpLsb1 = target: SpLsb1
# Outline: as §1
# SpLsb4 = target: SpLsb4
# Outline: as §1
# SpMyo1 = target: SpMyo1
# Outline: as §1
# SpNbp2 = target: SpNbp2
# Outline: as §1
# SpPex13 = target: SpPex13
# Outline: as §1
# SpRvs167 = target: SpRvs167
# Outline: as §1
# SpSla1-D1-D2 = target: SpSla1-D1-D2
# Outline: as §1
# SpSla1-D3 = target: SpSla1-D3
# Outline: as §1
# AgAbp1 = target: AgAbp1
# Outline: as §1
# AgBbc1 = target: AgBbc1
# Outline: as §1
# AgBem1-D1 = target: AgBem1-D1
# Outline: as §1
# AgBzz1-D1 = target: AgBzz1-D1
# Outline: as §1
# AgBzz1-D2 = target: AgBzz1-D2
# Outline: as §1
# AgCyk3 = target: AgCyk3
# Outline: as §1
# AgFus1 = target: AgFus1
# Outline: as §1
# AgHof1 = target: AgHof1
# Outline: as §1
# AgHse1 = target: AgHse1
# Outline: as §1
# AgLsb1 = target: AgLsb1
# Outline: as §1
# AgLsb4 = target: AgLsb4
# Outline: as §1
# AgMyo5 = target: AgMyo5
# Outline: as §1
# AgNbp2 = target: AgNbp2
# Outline: as §1
# AgRvs167 = target: AgRvs167
# Outline: as §1
# AgSho1 = target: AgSho1
# Outline: as §1
# AgSla1-D1-D2 = target: AgSla1-D1-D2
# Outline: as §1
# AgSla1-D3 = target: AgSla1-D3
# Outline: as §1
# CaAbp1-D1 = target: CaAbp1-D1
# Outline: as §1
# CaAbp1-D2 = target: CaAbp1-D2
# Outline: as §1
# CaBbc1 = target: CaBbc1
# Outline: as §1
# CaBem1-D1 = target: CaBem1-D1
# Outline: as §1
# CaBzz1-D1 = target: CaBzz1-D1
# Outline: as §1
# CaBzz1-D2 = target: CaBzz1-D2
# Outline: as §1
# CaCyk3 = target: CaCyk3
# Outline: as §1
# CaFus1 = target: CaFus1
# Outline: as §1
# CaHof1 = target: CaHof1
# Outline: as §1
# CaHse1 = target: CaHse1
# Outline: as §1
# CaLsb1 = target: CaLsb1
# Outline: as §1
# CaLsb4 = target: CaLsb4
# Outline: as §1
# CaMyo5 = target: CaMyo5
# Outline: as §1
binder,measurement,setting,value
WTQRRGPLVVYAEDN,SPOT peptide array binding signal intensity,CaNbp2,44.5
same,SPOT peptide array binding signal intensity,CaRvs167,12.2
same,SPOT peptide array binding signal intensity,CaRvs167-3,3.5
same,SPOT peptide array binding signal intensity,CaSho1,32
same,SPOT peptide array binding signal intensity,CaSla1-D1-D2,≤ 0
same,SPOT peptide array binding signal intensity,CaSla1-D3,0.25
same,SPOT peptide array binding signal intensity,ScAbp1,1
same,SPOT peptide array binding signal intensity,ScBbc1,≤ 0
same,SPOT peptide array binding signal intensity,ScBem1-D1,11.5
same,SPOT peptide array binding signal intensity,ScBzz1-D1,28
same,SPOT peptide array binding signal intensity,ScBzz1-D2,58
same,SPOT peptide array binding signal intensity,ScCyk3,10
same,SPOT peptide array binding signal intensity,ScFus1,28.5
same,SPOT peptide array binding signal intensity,ScHof1,0.5
same,SPOT peptide array binding signal intensity,ScHse1,140
same,SPOT peptide array binding signal intensity,ScLsb1,3.5
same,SPOT peptide array binding signal intensity,ScLsb2,≤ 0
same,SPOT peptide array binding signal intensity,ScLsb3,5
same,SPOT peptide array binding signal intensity,ScLsb4,≤ 0
same,SPOT peptide array binding signal intensity,ScMyo3,16
same,SPOT peptide array binding signal intensity,ScMyo5,9
same,SPOT peptide array binding signal intensity,ScNbp2,1.5
same,SPOT peptide array binding signal intensity,ScPex13,1
same,SPOT peptide array binding signal intensity,ScRvs167,20.8
same,SPOT peptide array binding signal intensity,ScSho1,≤ 0
same,SPOT peptide array binding signal intensity,ScSla1-D1-D2,≤ 0
same,SPOT peptide array binding signal intensity,ScSla1-D3,9
same,SPOT peptide array binding signal intensity,SpAbp1-D1,6
same,SPOT peptide array binding signal intensity,SpBbc1,2.75
same,SPOT peptide array binding signal intensity,SpBzz1-D1,458
same,SPOT peptide array binding signal intensity,SpBzz1-D2,≤ 0
same,SPOT peptide array binding signal intensity,SpCyk3,7
same,SPOT peptide array binding signal intensity,SpHof1,29.5
same,SPOT peptide array binding signal intensity,SpHof1-2,22.5
same,SPOT peptide array binding signal intensity,SpHof1-3,23
same,SPOT peptide array binding signal intensity,SpHse1,66.2
same,SPOT peptide array binding signal intensity,SpLsb1,≤ 0
same,SPOT peptide array binding signal intensity,SpLsb4,31
same,SPOT peptide array binding signal intensity,SpMyo1,16
same,SPOT peptide array binding signal intensity,SpNbp2,2
same,SPOT peptide array binding signal intensity,SpPex13,19
same,SPOT peptide array binding signal intensity,SpRvs167,16
same,SPOT peptide array binding signal intensity,SpSla1-D1-D2,3
same,SPOT peptide array binding signal intensity,SpSla1-D3,6
NRARYLPQNPDIIAG,SPOT peptide array binding signal intensity,AgAbp1,≤ 0
same,SPOT peptide array binding signal intensity,AgBbc1,≤ 0
same,SPOT peptide array binding signal intensity,AgBem1-D1,≤ 0
same,SPOT peptide array binding signal intensity,AgBzz1-D1,9
same,SPOT peptide array binding signal intensity,AgBzz1-D2,19
same,SPOT peptide array binding signal intensity,AgCyk3,≤ 0
same,SPOT peptide array binding signal intensity,AgFus1,8
same,SPOT peptide array binding signal intensity,AgHof1,3.5
same,SPOT peptide array binding signal intensity,AgHse1,85
same,SPOT peptide array binding signal intensity,AgLsb1,1
same,SPOT peptide array binding signal intensity,AgLsb4,7
same,SPOT peptide array binding signal intensity,AgMyo5,0.5
same,SPOT peptide array binding signal intensity,AgNbp2,≤ 0
same,SPOT peptide array binding signal intensity,AgRvs167,0.5
same,SPOT peptide array binding signal intensity,AgSho1,1
same,SPOT peptide array binding signal intensity,AgSla1-D1-D2,2
same,SPOT peptide array binding signal intensity,AgSla1-D3,3.25
same,SPOT peptide array binding signal intensity,CaAbp1-D1,≤ 0
same,SPOT peptide array binding signal intensity,CaAbp1-D2,≤ 0
same,SPOT peptide array binding signal intensity,CaBbc1,≤ 0
same,SPOT peptide array binding signal intensity,CaBem1-D1,≤ 0
same,SPOT peptide array binding signal intensity,CaBzz1-D1,58
same,SPOT peptide array binding signal intensity,CaBzz1-D2,26.5
same,SPOT peptide array binding signal intensity,CaCyk3,≤ 0
same,SPOT peptide array binding signal intensity,CaFus1,29
same,SPOT peptide array binding signal intensity,CaHof1,≤ 0
same,SPOT peptide array binding signal intensity,CaHse1,13.8
same,SPOT peptide array binding signal intensity,CaLsb1,1
same,SPOT peptide array binding signal intensity,CaLsb4,4
same,SPOT peptide array binding signal intensity,CaMyo5,4.25
same,SPOT peptide array binding signal intensity,CaNbp2,59
same,SPOT peptide array binding signal intensity,CaRvs167,4.17
same,SPOT peptide array binding signal intensity,CaRvs167-3,1.75
same,SPOT peptide array binding signal intensity,CaSho1,17.5
same,SPOT peptide array binding signal intensity,CaSla1-D1-D2,≤ 0
same,SPOT peptide array binding signal intensity,CaSla1-D3,≤ 0
same,SPOT peptide array binding signal intensity,ScAbp1,7.5
same,SPOT peptide array binding signal intensity,ScBbc1,≤ 0
same,SPOT peptide array binding signal intensity,ScBem1-D1,7
same,SPOT peptide array binding signal intensity,ScBzz1-D1,7
same,SPOT peptide array binding signal intensity,ScBzz1-D2,≤ 0
same,SPOT peptide array binding signal intensity,ScCyk3,3
same,SPOT peptide array binding signal intensity,ScFus1,≤ 0
same,SPOT peptide array binding signal intensity,ScHof1,1.5
same,SPOT peptide array binding signal intensity,ScHse1,647
same,SPOT peptide array binding signal intensity,ScLsb1,1.5
same,SPOT peptide array binding signal intensity,ScLsb2,≤ 0
same,SPOT peptide array binding signal intensity,ScLsb3,58
same,SPOT peptide array binding signal intensity,ScLsb4,≤ 0
same,SPOT peptide array binding signal intensity,ScMyo3,≤ 0
same,SPOT peptide array binding signal intensity,ScMyo5,9.25
same,SPOT peptide array binding signal intensity,ScNbp2,≤ 0
same,SPOT peptide array binding signal intensity,ScPex13,2.75
same,SPOT peptide array binding signal intensity,ScRvs167,5.83
same,SPOT peptide array binding signal intensity,ScSho1,87.5
same,SPOT peptide array binding signal intensity,ScSla1-D1-D2,≤ 0
same,SPOT peptide array binding signal intensity,ScSla1-D3,≤ 0
same,SPOT peptide array binding signal intensity,SpAbp1-D1,≤ 0
same,SPOT peptide array binding signal intensity,SpBbc1,≤ 0
same,SPOT peptide array binding signal intensity,SpBzz1-D1,31.5
same,SPOT peptide array binding signal intensity,SpBzz1-D2,0.75
same,SPOT peptide array binding signal intensity,SpCyk3,≤ 0
same,SPOT peptide array binding signal intensity,SpHof1,32.8
same,SPOT peptide array binding signal intensity,SpHof1-2,13
same,SPOT peptide array binding signal intensity,SpHof1-3,251
same,SPOT peptide array binding signal intensity,SpHse1,204
same,SPOT peptide array binding signal intensity,SpLsb1,2
same,SPOT peptide array binding signal intensity,SpLsb4,38
same,SPOT peptide array binding signal intensity,SpMyo1,7
same,SPOT peptide array binding signal intensity,SpNbp2,3
same,SPOT peptide array binding signal intensity,SpPex13,1
same,SPOT peptide array binding signal intensity,SpRvs167,5.67
same,SPOT peptide array binding signal intensity,SpSla1-D1-D2,≤ 0
same,SPOT peptide array binding signal intensity,SpSla1-D3,≤ 0

# From the supplement of paper PMC4466140
